Measurements published in ChEMBL document CHEMBL1201862, “PubChem BioAssay data set” (2004).
Hit rate of the full screen: of about 420,000 compounds, about 64,000 (15%) were called active. Roughly 27% stayed inconclusive and do not appear here. No cut-off for these calls is given here. The full list was thinned out, with actives kept by preference.

The compounds below were run against Tyrosyl-DNA phosphodiesterase 1 (Homo sapiens) (UniProt Q9NUW8) (assay: qHTS for Inhibitors of human tyrosyl-DNA phosphodiesterase 1 (TDP1): qHTS in cells in absence of CPT.).
Tyrosyl-DNA phosphodiesterase 1 (Homo sapiens), sequence (Q9NUW8 whole entry): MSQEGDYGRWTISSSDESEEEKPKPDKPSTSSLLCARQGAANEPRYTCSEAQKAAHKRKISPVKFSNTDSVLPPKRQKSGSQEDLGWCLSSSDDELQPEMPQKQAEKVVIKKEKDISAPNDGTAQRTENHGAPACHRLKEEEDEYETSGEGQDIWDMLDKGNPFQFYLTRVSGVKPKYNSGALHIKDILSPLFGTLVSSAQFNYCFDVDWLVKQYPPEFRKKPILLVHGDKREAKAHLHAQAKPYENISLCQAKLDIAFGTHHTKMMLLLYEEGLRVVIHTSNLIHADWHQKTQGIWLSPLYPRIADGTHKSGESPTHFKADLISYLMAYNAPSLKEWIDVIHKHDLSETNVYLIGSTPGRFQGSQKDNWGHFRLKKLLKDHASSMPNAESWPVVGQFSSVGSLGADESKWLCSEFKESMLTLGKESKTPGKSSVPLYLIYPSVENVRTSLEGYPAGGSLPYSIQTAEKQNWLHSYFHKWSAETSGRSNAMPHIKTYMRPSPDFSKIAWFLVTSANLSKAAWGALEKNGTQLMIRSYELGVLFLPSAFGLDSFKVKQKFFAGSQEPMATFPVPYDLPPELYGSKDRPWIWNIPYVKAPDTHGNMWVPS
Type: functional

Potency, active:
CCOc1ccc(N2C(=O)c3ccccc3N/C2=C\N2CCN(C(=O)c3ccco3)CC2)cc1 10 µM
COc1ccc(OC)c(/C=C/c2cccc3c2N(CCCCI)C=S3/C=C/c2cc(OC)ccc2OC)c1 (stereo not drawn) 7.08 µM
Cc1cccc2c1N(CCCCI)C=S2C (stereo not drawn) 3.98 µM
CC(C)C(C)c1cccc2c1NC=S2C(C)C(C)C (stereo not drawn) 5.62 µM
ICCCCN1C=S(CI)c2ccccc21 (stereo not drawn) 8.91 µM
COc1ccccc1/C=C/C(=O)c1cccs1 5.96 µM
CN(C)c1ccc(/C=C/c2cccc3c2N(CCCCI)C=S3/C=C/c2ccc(N(C)C)cc2)cc1 (stereo not drawn) 15.8 µM
O=C(/C=C/c1ccc(Cl)cc1)c1cccs1 7.5 µM
